The whole screen tested about 310,000 compounds, of which about 14,000 (4.5%) showed an effect of 50% or more. Effects have a minus sign here. The sample holds strong results, similar compounds and a random draw of the others, so the mix is not that of the screen.
These compounds were tested against human ether-à-go-go-related gene (hERG) potassium channel (human, UniProt Q12809) (assay: primary screen, population patch clamp on CHO cells stably expressing hERG; higher = less effect of the substance).
Sequence of human ether-à-go-go-related gene (hERG) potassium channel (Q12809 whole entry, looked up): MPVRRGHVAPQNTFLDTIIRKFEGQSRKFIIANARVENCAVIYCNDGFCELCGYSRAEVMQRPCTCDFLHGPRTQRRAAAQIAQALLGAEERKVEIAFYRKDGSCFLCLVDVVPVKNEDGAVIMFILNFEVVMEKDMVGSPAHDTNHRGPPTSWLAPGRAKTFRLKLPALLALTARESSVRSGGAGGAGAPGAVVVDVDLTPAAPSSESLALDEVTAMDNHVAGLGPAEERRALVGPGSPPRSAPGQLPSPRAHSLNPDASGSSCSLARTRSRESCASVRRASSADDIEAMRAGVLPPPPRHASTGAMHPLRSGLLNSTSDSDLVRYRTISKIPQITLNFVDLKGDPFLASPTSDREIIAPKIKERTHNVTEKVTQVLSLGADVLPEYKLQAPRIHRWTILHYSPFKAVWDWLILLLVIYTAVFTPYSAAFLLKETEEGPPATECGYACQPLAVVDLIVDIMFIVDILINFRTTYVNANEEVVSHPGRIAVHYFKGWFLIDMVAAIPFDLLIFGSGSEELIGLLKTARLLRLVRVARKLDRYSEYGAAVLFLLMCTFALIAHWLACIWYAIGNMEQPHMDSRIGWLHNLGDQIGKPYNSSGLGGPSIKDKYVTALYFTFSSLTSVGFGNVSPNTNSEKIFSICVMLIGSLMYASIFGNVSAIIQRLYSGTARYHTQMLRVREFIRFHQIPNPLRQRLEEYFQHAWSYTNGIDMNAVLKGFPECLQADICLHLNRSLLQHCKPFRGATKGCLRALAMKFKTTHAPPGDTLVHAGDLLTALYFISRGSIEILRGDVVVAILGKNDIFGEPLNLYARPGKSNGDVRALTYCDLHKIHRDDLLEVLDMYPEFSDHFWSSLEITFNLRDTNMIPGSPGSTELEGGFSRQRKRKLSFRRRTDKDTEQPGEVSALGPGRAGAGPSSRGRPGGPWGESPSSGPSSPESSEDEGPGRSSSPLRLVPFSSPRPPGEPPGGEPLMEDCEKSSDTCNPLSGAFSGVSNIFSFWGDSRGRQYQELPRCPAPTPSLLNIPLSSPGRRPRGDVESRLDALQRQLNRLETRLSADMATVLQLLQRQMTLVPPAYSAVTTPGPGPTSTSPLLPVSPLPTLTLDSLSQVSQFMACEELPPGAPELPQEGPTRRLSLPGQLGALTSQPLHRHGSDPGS
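Note: peak tail current of the secondary pulse compared with the same well before compound.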

SMILES | hERG current change (%, negative = inhibition) at 10uM
COc1ccc(N=CC2=C(Nc3ccc(OC)cc3)c3c(C)nn(-c4ccccn4)c3CC2)cc1 | -16.4%
CCN(CC)C(=O)CC(c1ccc2c(c1)OCO2)c1c(O)cc(OC)cc1OC (stereo not drawn) | -2.77%
COc1ccc(N2CCN(CCCNC(=O)CN3CCN(Cc4ccccc4C)C3=O)CC2)cc1 | -46.5%
NC(=O)c1ccc[n+](CC(=O)c2cccc([N+](=O)[O-])c2)c1.[Br-] | 16.9%
CC(C)CCN1CCN(Cc2ccc(C(F)(F)F)cc2)CC1CCO (stereo not drawn) | -58.1%
CCC1CCCCN1C(=O)CCn1c(=O)oc2ccccc21 (stereo not drawn) | -17.7%
Cc1cc(C)c2nc(N3CCN(C(=O)c4cccs4)CC3)sc2c1 | 0.575%
CCCCN1CC[C@H]2C=CC[C@@H](C(=O)NCc3ccc(OC)cc3)[C@H]2C1=O | 2.71%
Cc1cc(C(=O)N2CCN(c3ncccn3)CC2)sc1-c1ccccc1 | -3.34%
Cc1cc(C)c(S(=O)(=O)Nc2nccs2)c(C)c1 | 0.875%
O=C(c1ccc(OC2CCN(Cc3ccc(F)cc3)CC2)cc1)N1CCCC1 | -24%
N#Cc1nc(-c2ccc(OCc3ccc(Cl)cc3)cc2)oc1NCCCn1ccnc1 | 5.77%
COc1cccc(NC(=O)CN2CCN(c3ccccc3F)CC2)c1 | -9.18%
C=CCn1c(=O)n(C(=O)OCC)c2cc(Br)ccc21 | -50.2%
Cc1cc(C)c(C(=O)N2CCCC(N3CCN(c4cccc(C(F)(F)F)c4)CC3)C2)o1 (stereo not drawn) | -52.1%
O=C(NCC1CCCCC1)C1(CC2CC(c3cccc(Br)c3)=NO2)CCNCC1 (stereo not drawn) | -24.1%
Cc1ccccc1N1CCN(C(=S)c2ccc(-c3ccc([N+](=O)[O-])cc3)o2)CC1 | 20.2%
Cc1cc(N2CCCC2)ccc1C=C(C#N)C#N | -13.2%
COc1ccccc1/C=N\Nc1ccccc1[N+](=O)[O-] | 21.7%
CN(C)CCNC(=O)/C(=C/c1ccc(-c2ccc(Cl)cc2)o1)NC(=O)c1ccccc1 | -80.9%
OCC1(CCOc2ccccc2)CCN(Cc2ccc3c(c2)OCCO3)CC1 | -75.1%
COc1ccc(C(=O)NCCCn2ccnc2)cc1[N+](=O)[O-] | -8.22%
COCc1ccc(CN2CCCC(C(=O)Nc3ccc(-c4cccc(OC)c4)cc3)C2)o1 (stereo not drawn) | -0.711%
CCOC(=O)c1cnc2c(OC)cccc2c1N1CC(C)CC(C)C1 (stereo not drawn) | -17.1%

SMILES | hERG current change (%, negative = inhibition) at 10uM
CCc1nnc(NC(=O)CSC(=S)N2CCOCC2)s1 | 14.6%
C=CCNC(=O)NC(=O)CN1C(=O)NC(c2ccccc2)(c2ccccc2)C1=O | -69.5%
CCCCn1nc(NC(=O)CCC)c2cc3cc(OC)ccc3nc21 | -3.42%
Cc1cccc(CCNC(=O)CCS(=O)(=O)c2cc3c(cc2Cl)NC(=O)CO3)c1 | 3.71%
CC(NCC1(N2CCOCC2)CCCCC1)C(=O)Nc1ccc(Cl)cc1Cl.O=C(O)C(=O)O (stereo not drawn) | -74.6%
O=S(=O)(c1ccc(Cl)cc1)N1CCCN(c2ccc(C(F)(F)F)cn2)CC1 | -23.3%
COc1ccccc1N1CCN(C(=O)c2cc(=O)c3cc(C)ccc3o2)CC1 | -50.7%
CN1CCN(C(=O)c2cc3sc4ccccc4c3s2)CC1 | -15.5%
O=C(O)CC1SC(=O)N(Cc2ccccc2)C1=O (stereo not drawn) | 21%
O=C(NCC1CCCCC1)c1cc(S(=O)(=O)N2CCCCC2)ccc1N1CCOCC1 | -7.89%
Cc1cc(C)c(S(=O)(=O)NCc2cccnc2)c(C)c1 | -2.97%
COc1ccccc1N1CCN(CC(O)COCCOc2ccc(Br)cc2)CC1.Cl (stereo not drawn) | -58.8%
NS(=O)(=O)c1ccc2nc(NC(=O)Nc3ccc(F)cc3)sc2c1 | 6.61%
COc1ccc(-n2nc(C(=O)NCC(=O)NC(C)C)c3ccccc3c2=O)cc1 | 13.7%
Cc1sc2ncnc(N3CCC(C(=O)N(C)CC(=O)Nc4ccc(Cl)c(C(F)(F)F)c4)CC3)c2c1C | 3.47%
COc1ccc(-c2noc(N3CCCC(C(=O)Nc4ccccc4F)C3)n2)cc1 (stereo not drawn) | 15.5%
Cc1n[nH]c(=O)nc1NCc1ccccc1Cl | 3.23%
COc1ccc(CNC(=O)Cn2nc([N+](=O)[O-])c(Br)c2C)cc1OC | -10.2%
COc1ccc(CN2CC(C(N)=O)Oc3ccccc32)cc1F (stereo not drawn) | 3.16%
N#CCCN1CCN(C(CNS(=O)(=O)c2ccc(Cl)cc2)c2ccccc2)CC1 (stereo not drawn) | -34.2%
Cc1nc2c(c(=O)c3ccccc3n2C)c(=O)n1C1CCCCCC1 | -0.582%
CC(C)CCNC(=O)CN(Cc1ccccc1)C(=O)CCC(=O)Nc1ccccn1 | -19.7%
CN1CCC(NC(=O)Nc2cccc(C(F)(F)F)c2)CC1 | -0.705%
O=C(c1cccs1)N(C(=O)c1cccs1)c1ccccn1 | 9.68%

SMILES | hERG current change (%, negative = inhibition) at 10uM
COc1cccc(N(CC(=O)NCCN2CCOCC2)S(=O)(=O)c2ccccc2)c1 | -4.96%
Cc1nc2sc(C(c3cccc(F)c3)N3CCCCC3)c(O)n2n1 (stereo not drawn) | 4.79%
COc1ccc(-c2cc3nc(C)cc(N)n3n2)cc1 | 3.53%
Cl.O=C(CCN1CCCCCC1)Nc1ccccc1F | -4.4%
CC(C)(C)c1cc(CN2CCCC(O)C2)c(O)c(C(C)(C)C)c1 (stereo not drawn) | -13.9%
Nc1c(Cl)cc(-c2cn(CCC(=O)O)c(-c3ccc(Cl)nc3)n2)cc1Cl | 20.4%
CCC(C)c1ccccc1NC(=O)CN1CCN(C/C=C/c2ccccc2)CC1 (stereo not drawn) | -60.4%
O=C1CC2(CCN(C(=O)c3cccc([N+](=O)[O-])c3)CC2)Oc2ccccc21 | -75.7%
Cc1occc1C(=O)NC1CCCN(Cc2ccc(Cl)cc2)C1 (stereo not drawn) | -38.4%
COc1ccc(Cl)cc1C(=O)Nc1ccccc1N1CCN(C)CC1 | -79.3%
Cc1nn(Cc2ccccc2)c(C)c1NC(=O)CSc1nc(C2CC2)nc2c1cnn2-c1ccccc1 | 8.84%
O=C(Nc1ccc(Cl)cc1)C1=Cc2ccccc2OC1 | -9.34%
Cc1ccc(C(=O)N/C(=C/c2ccc(-c3cccc([N+](=O)[O-])c3)o2)C(=O)NC(C)(C)C)cc1 | -21.9%
COc1ccc(Cl)cc1NC(=O)CN(C)C(=O)c1ccc(COc2ccccc2)cc1 | 13.5%
O=C(Nc1ccc(Oc2ccccc2)nc1)C1CCN(Cc2ccccc2)CC1 | -54.9%
Cc1cc(OCCN2CCOCC2)ccc1[N+](=O)[O-].O=C(O)C(=O)O | 5.11%
CCOC(=O)C(NC(=O)CC)(Nc1ccc(S(=O)(=O)Nc2ncccn2)cc1)C(F)(F)F (stereo not drawn) | 22.5%
CCC(C)CCN1C(Nc2ccccc2)=NC[C@@H]1CC(C)C (stereo partly drawn) | -41.1%
COc1ccc2oc(=O)cc(CN3CCN(Cc4ccc(OC)c(OC)c4OC)CC3)c2c1 | -39.7%
CCN(CC)S(=O)(=O)c1cc(C(=O)Nc2cc(C)[nH]n2)ccc1Cl | -10.3%
O=C(CSc1nnc(-c2ccccc2Br)o1)N1CCN(C(=O)c2ccco2)CC1 | -40.9%
Cc1ccc(NC(=O)c2sc(Cl)nc2-c2ccccc2)cc1C | 3.94%
O=C(OCC(=O)N1CCCC1=O)C1CCN(S(=O)(=O)c2c(Cl)cccc2Cl)CC1 | -36.1%
O=C(CN1CCCc2ccccc21)N/N=C/c1ccc(O)cc1O | -29.1%

SMILES | hERG current change (%, negative = inhibition) at 10uM
O=C1CSC(c2ccccn2)N1c1ccc(F)cc1F (stereo not drawn) | -0.569%
Cc1ccc(Cl)cc1NC(=O)CC1NCCNC1=O (stereo not drawn) | 13.6%
CCC(C)NCCCCOc1ccc(Cl)cc1C.O=C(O)C(=O)O (stereo not drawn) | -58.6%
CC(=O)N1CCN(c2ccccc2NC(=O)c2ccc(C#N)cc2F)CC1 | -49.6%
O=S(=O)(c1ccc(NC2CCCCC2)cc1)N1CCOCC1 | -23.7%
N#Cc1ccccc1S(=O)(=O)N1CCN(C(=O)c2ccc(-n3cncn3)c([N+](=O)[O-])c2)CC1 | -23.3%
COc1ccc(NC(=O)CCN2CCN(S(=O)(=O)c3ccc(F)cc3)CC2)cc1 | -6.32%
O=C(c1[nH]ncc1-c1cccc(Br)c1)C1CO1 (stereo not drawn) | 3.39%
CCC(Sc1nnc(C)c(=O)[nH]1)C(=O)Nc1cccc2ccccc12 (stereo not drawn) | 10%
COc1ccc2oc(C(=O)OCC(=O)N3CCC(C)CC3)c(C)c2c1 | -0.112%
Cc1cc(C)n(-c2ccc(C(=O)Nc3cccc([N+](=O)[O-])c3)cc2)n1 | 40.2%
CCCOc1ccc(C2c3c(oc4cc(C)c(C)cc4c3=O)C(=O)N2CCCN(C)C)cc1OCC (stereo not drawn) | 7.65%
COc1ccc(CN2CCN(CCCc3ccccc3)C(CCO)C2)c(OC)c1 (stereo not drawn) | -72.9%
COc1ccc(CNC(=O)CSc2n[nH]c(N)n2)cc1 | 20.1%
CC1CCc2nc(NC(=O)CN3CCOCC3)sc2C1 (stereo not drawn) | -4.5%
Cc1ccc(Cn2c(SCC(=O)N(C)C3CCS(=O)(=O)C3)nc3ccccc3c2=O)cc1 (stereo not drawn) | -60.8%
CCCCCCC1CC(CC(=O)Nc2ccc([N+](=O)[O-])cc2)C(=O)O1 (stereo not drawn) | -12.4%
CC(c1ccccc1)N1CC(C(=O)N2CCN(c3ccccc3)CC2)CC1=O (stereo not drawn) | -27.2%
CCC(C(=O)Nc1ccccn1)c1ccccc1 (stereo not drawn) | 1.4%
O=C(NCc1ccccc1F)C1CCCN(c2cnccn2)C1 (stereo not drawn) | 13.4%
CC1CN(c2ccc([N+](=O)[O-])nc2)CC(C)O1 (stereo not drawn) | -21.6%

— PMC4336329 (PLoS ONE, 2015)
